This is part of a sample that, as a whole, favours compounds with a hit. Of some 83,000 tested, about 20% had one in any assay.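 In brief: 96-well plates, 48 h treatment, single concentration, percent growth endpoint.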 Unmarked numbers belong to inactive results. Active and inactive are the calls of the source.
Each compound was assayed on HCT-116 colon (assay: NCI-60 one-dose screen, 48 h (100 = growth as untreated, 0 = no growth, -100 = all killed)). Conditions: 10 µM unless noted.
Protocol: Growth inhibition of the HCT-116 human tumor cell line is measured as a screen for anti-cancer activity. Cells are grown in 96 well plates and exposed to the test compound for 48 hours. Compounds are tested at a single concentration, which is 10^-5 M for most compounds. The reported endpoint is percent growth (GI% or GIPRCNT), where numbers from 0 - 100% represent growth inhibition, and numbers from -100% - 0 represent cell death. For example, a value of 40 represents 60% growth inhibition. A value of 0 means no net growth occurred over the course of the experiment. A value of -40 indicates 40% of cells at the beginning of the experiment died by the end of the experiment. A value of -100 means all cells are dead at the end of the experiment.
NCI-60 Human Tumor Cell Lines Screen was performed using the standard one-dose NCI protocol, which is described in more detail at https://dtp.cancer.gov/discovery_development/nci-60/default.htm.
Compounds with GIPRCNT values below 10 were considered active. Activity score was based on GIPRCNT using the following formula: […]
Score is 0 for GIPRCNT values of 100 or above, 50 for GIPRCNT values of 0, and 100 for GIPRCNT values of -100.

| Structure (SMILES) | growth |
| --- | --- |
| COc1cc(-c2nc3cc(Cl)c(Cl)cc3[nH]2)ccc1OCC(=O)N=Nc1c(O)[nH]c2ccc([N+](=O)[O-])cc12 | 42.6% |
| CCOc1nc(-c2ccccc2)cc2c(O)c(C(=O)NN)[nH]c(=O)c12 | 102% |
| O=[N+]([O-])C1C(c2ccccc2)C12c1ccccc1-c1ccccc12 (stereo not given) | -18.8% (active) |
| CCN1CCN(Cc2cn(CC(=O)Nc3ccc4c(ccn4Cc4ccccc4)c3)nn2)CC1 | 99.2% |
| C/C(=C(/c1ccc(Cl)cc1)c1ccc(OCCN2CCCC2)cc1)c1ccc(Cl)cc1 | 50.4% |
| Oc1c(Cl)cc(Cl)cc1/C=N/Nc1nnc(N/N=C/c2cc(Cl)cc(Cl)c2O)c2ccccc12 | 10% |
| O=S(=O)(Nc1ccc(Cl)cc1)c1ccc(-c2cnc(C3CC3)o2)cc1 | 21.2% |
| CC(C)(C)[Si](C)(C)O[C@H]1C(=O)C=CN2CC=C[C@@H]12 | 92.9% [100 µM] |
| OCc1cccc(-c2ccc3ncc(-c4nc(NC5CC5)ncc4F)n3c2)c1 | 1.41% (active) |
| CN(C)CC(=O)Nc1ccc2ncnc(Nc3ccc(Oc4cccc(C(F)(F)F)c4)c(Cl)c3)c2c1 | 44.1% |
| Nc1c(C(=O)Nc2ccccc2Cl)sc2nc3c(cc12)C(O)CCC3 (stereo not given) | 29.3% |
| COc1cc2oc(-c3cccc(NC(=O)c4cccc(Br)c4)c3)cc(=O)c2c(OC)c1OC | 40.2% |
| O=C1/C(=C/c2ccc(Cl)cc2)COc2ccc(O)c(O)c21 | 0.395% (active) |
| Cc1nc(N2CCOCC2)sc1S(N)(=O)=O | 103% |
| CN(C)CCCn1c2c(c3ncccc3c1=O)C(=O)c1ccccc1-2 | 11.2% |
| O=C(/C=C/c1ccccc1)c1cccc(OCCCOc2cccc(C(=O)/C=C/c3ccccc3)c2)c1 | -81.3% (active) |
| Oc1c(Cl)cc(Cl)c2ccc(Cn3cc(-c4ccc(C(F)(F)F)cc4)nn3)nc12 | 8.81% (active) |
| Cc1nnc(-n2c(O)cc(=O)n(-c3ccccc3)c2=S)nc1/C=C/c1ccc(N(C)C)cc1 | 56.1% |
| O=C(/C=C/c1cn(-c2ccccc2)nc1-c1ccc([N+](=O)[O-])cc1)c1ccc(Cl)cc1 | -12.6% (active) |
| COCCNC(=O)c1ccc(-c2nc3ccc4[nH]ncc4c3c3c2CCCC3)cc1 | 13% |

| Structure (SMILES) | growth |
| --- | --- |
| CO/N=C(/C)c1ccc(NC(=O)CSc2nnc(-c3ccncc3)n2-c2ccccc2)cc1 | 4.38% (active) |
| O=Cc1ccc([N+](=O)[O-])s1 | 46.4% |
| COc1ccc(N2CCC(=O)NC2=S)cc1 | 105% |
| CCCCN[C@H]1CC[C@@]2(C)[C@@H](CC[C@@]3(C)[C@H]2[C@H](O)C[C@H]2/C(=C(\CCC=C(C)C)C(=O)OC)[C@@H](OC(C)=O)C[C@@]23C)[C@@H]1C | 102% |
| Cc1ccc(-n2c(=S)[nH]c3sc4c(c3c2=O)CCC(=O)C4)cc1 | 36.2% |
| Oc1c(Cl)cc(Cl)c2ccc(Cn3cc(-c4cc(F)cc(F)c4)nn3)nc12 | 5.12% (active) |
| COc1cc(C(=O)n2nc(N3CCN(C)CC3)c3cc(N)ccc32)cc(OC)c1OC | 7.66% (active) |
| Cc1ccc(C2=Nc3c(N)ncnc3NC(c3ccc4c(c3)OCO4)C2)cc1 (stereo not given) | 47% |
| COc1cc(OC)c2sc(-c3ccc(-n4cncc4-c4ccc(OC)c(OC)c4)cc3)nc2c1 | 40.8% |
| Cc1ccc(C(C(N)=O)C(C(N)=O)c2ccccc2)cc1 (stereo not given) | 101% |
| Cc1cccnc1NC(=S)Nc1ncccc1C | 101% |
| O=C(O)/C(=C\c1ccc(Cl)cc1)c1ccc(Cl)cc1 | 98.1% |
| CCOC(=O)C1=C(NC)OCC1=O | 108% |
| COc1ccc(-c2nc3c(c(-c4ccccc4)nn3-c3ccccc3)c(-c3ccc(N4CCOCC4)cc3)c2C#N)cc1 | 96% |
| COc1ccc(Cc2cc(-c3ccccc3)nn(Cc3ccccc3)c2=O)cc1OC | 15% |
| O=CC1(C2(C=O)c3ccccc3-c3ccccc32)c2ccccc2-c2ccccc21 | -60.6% (active) |
| OCCOCCN(Cc1ccccn1)Cc1cc(I)cc(I)c1O | 73.4% |
| Clc1ccc(Sc2cnc(-c3ccccc3)o2)cc1 | 104% |
| C=C(CNCCc1ccc(O)cc1)[C@@H]1CC[C@]2(CO)CC[C@]3(C)[C@H](CC[C@@H]4[C@@]5(C)CCC(NCCO)C(C)(C)[C@@H]5CC[C@]43C)[C@@H]12 (stereo not given in full) | -92.5% (active) |
| COc1ccc(C(=O)Nc2cccc(C3CC(=O)c4c(cc(OC)c(OC)c4OC)O3)c2)cc1 (stereo not given) | 10.9% |
